PubChem BioAssay (Tox21)
Inconclusive results are not listed. Activity calls are given as the source filed them. Unless noted, calls come from the whole dose curve; as a rule, active = well fitted curve in the direction sought with a large enough effect in the repeat runs; inconclusive = weak or mixed curves; inactive = no such curve, though single readings can be large; an effect the other way counts as inactive or inconclusive.

Key:
[1] = qHTS assay to identify small molecule HDAC inhibitors - cell viability counter screen (AID 1259365); note: series mostly up to about 92 µM; nearly all actives have a fitted effect of over 50% in size
Procedure, shortened: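 Viability readout: CellTiter-Glo luminescence. Wild-type HCT-116 cells, 2hr compound treatment following overnight attachment at 37 C.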

[2] = qHTS assay to identify small molecule agonists of the sonic hedgehog signaling (Shh) pathway - cell viability counter screen (AID 1259366); note: nearly all actives have a fitted effect of over 50% in size
Procedure, shortened: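 Viability measured fluorometrically (CellTiter-Fluor, 1hr, 37C) in 3T3 Gli1-Luc reporter cells after 23hr compound exposure within a 24hr incubation at 37C/5% CO2.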

[3] = qHTS assay to identify small molecule antagonists of the sonic hedgehog signaling (Shh) pathway - cell viability counter screen (AID 1259367); note: nearly all actives have a fitted effect of over 55% in size
Procedure, shortened: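 Using CellTiter-Fluor, viability of Gli1-Luc reporter 3T3 cells is read by fluorescence in the wells used for the Shh luciferase assay. Treatment lasts 23 hr with conditioned medium, then reagent 1 hr at 37C.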

[4] = qHTS assay to identify small molecule agonists of the sonic hedgehog signaling (Shh) pathway (AID 1259368; calls by dose curve;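 note: NIH/3T3-derived 3T3Gli1-Luc cells carrying a stable Gli1-driven firefly luciferase reporter; series mostly up to about 92 µM; nearly all actives have a fitted effect of over 15% in size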)
Procedure, shortened: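 Luminescent signal was taken as a measure of Gli1-controlled luciferase expression in stably transfected NIH/3T3-derived cells that had been treated for 24 hr with compounds delivered in DMSO.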

[5] = qHTS assay to identify small molecule antagonists of the sonic hedgehog signaling (Shh) pathway (AID 1259369; calls by dose curve; note: nearly all actives have a fitted effect of over 45% in size)
Procedure, shortened: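 Screening used 3T3Gli1-Luc cells at 2,000 per well, compounds delivered in DMSO, and conditioned medium as agonist stimulus; plates incubated 24hr at 37 C and 5% CO2 before a 30min luciferase step.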

[6] = biological target: Estrogen receptor beta (Homo sapiens) (UniProt Q92731); assay: qHTS assay to identify small molecule antagonists of the estrogen receptor beta (ER-beta) signaling pathway (AID 1259378; active = well fitted inhibition curve with a large enough effect in the signal ratio in the repeat runs, not every such curve was filed as active; the % refers to the signal ratio)
Chain of Estrogen receptor beta (Homo sapiens) (Q92731 whole entry, looked up): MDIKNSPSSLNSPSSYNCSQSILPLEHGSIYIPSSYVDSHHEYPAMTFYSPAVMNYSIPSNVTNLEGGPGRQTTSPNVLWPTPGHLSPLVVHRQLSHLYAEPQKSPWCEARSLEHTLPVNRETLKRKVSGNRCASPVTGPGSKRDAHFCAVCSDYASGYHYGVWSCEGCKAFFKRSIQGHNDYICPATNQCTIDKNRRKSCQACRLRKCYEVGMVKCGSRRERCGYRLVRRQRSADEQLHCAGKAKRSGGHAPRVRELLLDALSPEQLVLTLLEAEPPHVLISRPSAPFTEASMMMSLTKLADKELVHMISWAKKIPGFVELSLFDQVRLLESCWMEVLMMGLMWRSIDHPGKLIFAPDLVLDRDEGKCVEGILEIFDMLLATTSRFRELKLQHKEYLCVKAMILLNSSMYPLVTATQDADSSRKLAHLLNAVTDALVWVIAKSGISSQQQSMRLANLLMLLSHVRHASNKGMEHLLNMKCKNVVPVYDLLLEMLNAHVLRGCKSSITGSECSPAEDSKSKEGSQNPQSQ
Procedure, shortened: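 Antagonist mode: compounds added to beta-lactamase reporter HEK293T ER-beta-UAS cells stimulated with E2 (1nM final), 16 hr at 37C. LiveBLAzer B/G FRET substrate, 2 hours room temperature, fluorescence read-out.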

[7] = qHTS assay to identify small molecule agonists of the androgen receptor (AR) signaling pathway in the presence of an antagonist - cell viability counter screen (AID 1259379);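 note: MDA-kb2 human breast cancer cells carrying an MMTV luciferase reporter; series mostly up to about 92 µM; nearly all actives have a fitted effect of over 25% in size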
Procedure, shortened: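 In MDA-kb2 cells (human breast carcinoma, MMTV-luciferase), compounds at 15 concentrations plus 3.0uM nilutamide; 16 hr, 37C, 0% CO2; CellTiter-Fluor fluorescence read for viability.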

[8] = qHTS assay to identify small molecule agonists of the estrogen receptor beta (ER-beta) signaling pathway - cell viability counter screen (AID 1259380); note: nearly all actives have a fitted effect of over 30% in size
Procedure, shortened: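 Viability of ER-beta-UAS-bla HEK293T cells was determined by CellTiter-Glo luminescence following 16 hr treatment with test compounds at 37C.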

[9] = biological target: Androgen receptor (Homo sapiens) (UniProt P10275); assay: qHTS assay to identify small molecule agonists of the androgen receptor (AR) signaling pathway in the presence of an antagonist (AID 1259381; calls by dose curve; note: nearly all actives have a fitted effect of over 15% in size)
Chain of Androgen receptor (Homo sapiens) (P10275 whole entry, looked up): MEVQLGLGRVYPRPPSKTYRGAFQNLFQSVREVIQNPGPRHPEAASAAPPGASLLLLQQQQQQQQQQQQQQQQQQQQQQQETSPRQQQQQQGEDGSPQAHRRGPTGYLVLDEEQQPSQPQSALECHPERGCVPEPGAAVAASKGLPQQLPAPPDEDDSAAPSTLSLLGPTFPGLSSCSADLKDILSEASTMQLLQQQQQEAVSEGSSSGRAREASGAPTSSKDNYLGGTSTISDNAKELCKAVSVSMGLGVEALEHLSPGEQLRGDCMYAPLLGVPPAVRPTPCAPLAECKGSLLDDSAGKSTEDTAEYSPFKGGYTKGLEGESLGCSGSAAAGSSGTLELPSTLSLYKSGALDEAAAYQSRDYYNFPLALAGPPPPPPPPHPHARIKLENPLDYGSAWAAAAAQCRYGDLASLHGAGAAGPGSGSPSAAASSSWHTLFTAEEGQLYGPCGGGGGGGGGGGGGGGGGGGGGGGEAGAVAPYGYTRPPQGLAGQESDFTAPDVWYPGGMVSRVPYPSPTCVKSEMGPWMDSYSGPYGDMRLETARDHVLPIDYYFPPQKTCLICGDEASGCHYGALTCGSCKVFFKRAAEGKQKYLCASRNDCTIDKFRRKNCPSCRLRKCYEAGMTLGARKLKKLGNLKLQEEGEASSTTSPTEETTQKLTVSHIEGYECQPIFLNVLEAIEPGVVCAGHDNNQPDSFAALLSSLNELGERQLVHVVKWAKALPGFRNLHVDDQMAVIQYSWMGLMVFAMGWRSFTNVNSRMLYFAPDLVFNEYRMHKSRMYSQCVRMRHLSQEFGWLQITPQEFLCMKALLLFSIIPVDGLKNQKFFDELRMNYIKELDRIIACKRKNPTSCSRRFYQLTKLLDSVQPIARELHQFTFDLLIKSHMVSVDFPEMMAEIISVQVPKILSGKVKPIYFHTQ
Procedure, shortened: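 Here, 15-concentration compound series were pin-transferred onto MDA-kb2 MMTV-luciferase cells already dosed with nilutamide (3.0uM final). After 16hr at 37C, ONE-Glo was added and luminescence read 30min later at room temperature.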

[10] = qHTS assay to identify small molecule antagonists of the estrogen receptor beta (ER-beta) signaling pathway - cell viability counter screen (AID 1259382);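 note: HEK293T cells carrying ER-beta-UAS-bla reporter stimulated with estradiol; series mostly up to about 92 µM; nearly all actives have a fitted effect of over 55% in size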
Procedure, shortened: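 Tox21 10K library tested in qHTS format on ER-beta-bla HEK293T cells stimulated with 1nM E2; 16 hr treatment at 37C. Same-well CellTiter-Glo luminescence served as the cell viability measure.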

[11] = biological target: Estrogen receptor (Homo sapiens) (UniProt P03372); assay: qHTS assay to identify small molecule agonists of the estrogen receptor alpha (ER-alpha) signaling pathway in the presence of an antagonist (AID 1259383; calls by dose curve; note: top concentration of the series differs between compounds; nearly all actives have a fitted effect of over 15% in size)
Chain of Estrogen receptor (Homo sapiens) (P03372 whole entry, looked up): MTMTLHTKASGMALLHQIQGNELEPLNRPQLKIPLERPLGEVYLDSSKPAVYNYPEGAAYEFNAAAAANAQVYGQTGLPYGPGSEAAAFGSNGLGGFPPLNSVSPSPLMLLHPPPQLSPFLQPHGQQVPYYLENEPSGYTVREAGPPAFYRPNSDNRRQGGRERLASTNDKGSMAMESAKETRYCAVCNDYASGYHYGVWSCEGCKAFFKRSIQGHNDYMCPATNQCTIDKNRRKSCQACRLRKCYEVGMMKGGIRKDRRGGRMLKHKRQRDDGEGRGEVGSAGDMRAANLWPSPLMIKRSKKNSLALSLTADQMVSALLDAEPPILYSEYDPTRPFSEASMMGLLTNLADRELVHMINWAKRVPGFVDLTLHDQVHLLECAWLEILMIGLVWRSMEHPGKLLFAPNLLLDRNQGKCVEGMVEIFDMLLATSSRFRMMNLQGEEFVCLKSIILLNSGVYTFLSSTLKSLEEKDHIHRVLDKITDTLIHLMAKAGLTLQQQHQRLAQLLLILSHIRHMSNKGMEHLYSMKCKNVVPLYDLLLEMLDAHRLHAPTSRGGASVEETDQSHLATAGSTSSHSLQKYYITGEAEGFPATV
Procedure, shortened: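 In VM7Luc4E2 cells, 4,000 per well, compounds at 15 concentrations were co-incubated 22hr at 37C with 10.0nM final ICI-182,780. Luminescence from the stably transfected 4×ERE-luciferase reporter was recorded 30min after ONE-Glo addition.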

[12] = qHTS assay to identify small molecule agonists or antagonists of the thyroid stimulating hormone receptor (TSHR) signaling pathway - wild type cell line counter screen (AID 1259384; calls by dose curve)
Procedure, shortened: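 Counter screen in untransfected Hek293: compounds (15-point titration, triplicate) plus phosphodiesterase inhibitor Ro20-1724 added after 18 h plating; 30 min RT. Intracellular cAMP via competitive d2/cryptate immunoassay, 1 h incubation.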

[13] = biological target: Thyrotropin receptor (Homo sapiens) (UniProt P16473); assay: qHTS assay to identify small molecule antagonists of the thyroid stimulating hormone receptor (TSHR) signaling pathway (AID 1259385; calls by dose curve; note: nearly all actives have a fitted effect of over 20% in size)
Chain of Thyrotropin receptor (Homo sapiens) (P16473 whole entry, looked up): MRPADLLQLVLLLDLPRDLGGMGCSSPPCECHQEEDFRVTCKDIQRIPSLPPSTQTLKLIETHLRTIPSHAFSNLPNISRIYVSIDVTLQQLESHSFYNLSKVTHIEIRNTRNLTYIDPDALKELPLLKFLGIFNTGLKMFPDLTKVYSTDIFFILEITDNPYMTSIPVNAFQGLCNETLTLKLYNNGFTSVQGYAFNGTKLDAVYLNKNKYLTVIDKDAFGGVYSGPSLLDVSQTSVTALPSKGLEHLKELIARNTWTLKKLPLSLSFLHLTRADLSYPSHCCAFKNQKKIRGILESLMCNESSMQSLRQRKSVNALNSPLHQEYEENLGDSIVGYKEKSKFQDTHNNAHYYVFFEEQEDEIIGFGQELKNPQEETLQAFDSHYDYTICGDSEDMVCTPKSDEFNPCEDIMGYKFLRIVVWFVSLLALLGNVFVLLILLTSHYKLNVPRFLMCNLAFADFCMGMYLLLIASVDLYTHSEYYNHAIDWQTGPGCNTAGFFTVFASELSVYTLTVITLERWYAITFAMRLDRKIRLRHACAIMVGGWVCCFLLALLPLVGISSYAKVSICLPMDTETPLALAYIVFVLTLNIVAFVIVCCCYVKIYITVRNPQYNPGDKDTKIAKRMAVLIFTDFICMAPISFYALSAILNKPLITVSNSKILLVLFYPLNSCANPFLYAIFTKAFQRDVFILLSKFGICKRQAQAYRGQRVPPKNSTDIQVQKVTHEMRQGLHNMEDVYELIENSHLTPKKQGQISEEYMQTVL
Procedure, shortened: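 Antagonist mode: compound-treated TSHR-expressing HEK293 cells were stimulated with 1.5 ng/mL TSH (final) in presence of Ro20-1724 for 30 min at RT. HTRF cAMP detection after 1 h; each compound tested at 15 concentrations, triplicate.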

[14] = qHTS assay to identify small molecule agonists of the estrogen receptor alpha (ER-alpha) signaling pathway in the presence of an antagonist - cell viability counter screen (AID 1259386);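 note: series mostly up to about 92 µM; cells exposed to compounds for 22 h at 37 °C before the viability read; nearly all actives have a fitted effect of over 30% in size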
Procedure, shortened: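 Fluorescent CellTiter-Fluor viability signal from VM7Luc4E2 cells, with the reagent added during the final hour of a 22hr compound exposure at 37C in the presence of 10.0nM ICI-182,780.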

[15] = qHTS assay to identify small molecule antagonists of the progesterone receptor (PR) signaling pathway - cell viability counter screen (AID 1346798); note: series mostly up to about 92 µM; nearly all actives have a fitted effect of over 50% in size
Procedure, shortened: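 Same-well multiplex: after 16 hr at 37C with compound and R5020 stimulation, HEK293T cells carrying a UAS-bla reporter received LiveBLAzer substrate (2 hr RT), then CellTiter-Glo (30 min RT) for luminescent viability.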

[16] = qHTS assay to identify small molecule agonists of the progesterone receptor (PR) signaling pathway - cell viability counter screen (AID 1346799; calls by dose curve; note: nearly all actives have a fitted effect of over 45% in size)
Procedure, shortened: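 Counter screen for cytotoxicity: compound-treated PR-UAS-bla HEK293T cells (16 hr, 37C, 5% CO2) were assayed with CellTiter-Glo, luminescence measured after 30 min at room temperature.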

[17] = qHTS assay to identify small molecule antagonists of the TGF-beta/Smad signaling pathway - cell viability counter screen (AID 1346824); note: nearly all actives have a fitted effect of over 50% in size
Procedure, shortened: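 Cytotoxicity counter-screen run in the same wells as the beta-lactamase Smad reporter read: CellTiter-Glo luminescence after 30 min at room temperature. HEK 293T SBE-bla cells had 5 hr compound exposure at 37 C with TGF-beta1 (0.25 ng/mL stock).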

[18] = biological target: Progesterone receptor (Homo sapiens) (UniProt P06401); assay: qHTS assay to identify small molecule agonists of the progesterone receptor (PR) signaling pathway (AID 1346784; calls by dose curve; note: nearly all actives have a fitted effect of over 30% in size)
Chain of Progesterone receptor (Homo sapiens) (P06401 whole entry, looked up): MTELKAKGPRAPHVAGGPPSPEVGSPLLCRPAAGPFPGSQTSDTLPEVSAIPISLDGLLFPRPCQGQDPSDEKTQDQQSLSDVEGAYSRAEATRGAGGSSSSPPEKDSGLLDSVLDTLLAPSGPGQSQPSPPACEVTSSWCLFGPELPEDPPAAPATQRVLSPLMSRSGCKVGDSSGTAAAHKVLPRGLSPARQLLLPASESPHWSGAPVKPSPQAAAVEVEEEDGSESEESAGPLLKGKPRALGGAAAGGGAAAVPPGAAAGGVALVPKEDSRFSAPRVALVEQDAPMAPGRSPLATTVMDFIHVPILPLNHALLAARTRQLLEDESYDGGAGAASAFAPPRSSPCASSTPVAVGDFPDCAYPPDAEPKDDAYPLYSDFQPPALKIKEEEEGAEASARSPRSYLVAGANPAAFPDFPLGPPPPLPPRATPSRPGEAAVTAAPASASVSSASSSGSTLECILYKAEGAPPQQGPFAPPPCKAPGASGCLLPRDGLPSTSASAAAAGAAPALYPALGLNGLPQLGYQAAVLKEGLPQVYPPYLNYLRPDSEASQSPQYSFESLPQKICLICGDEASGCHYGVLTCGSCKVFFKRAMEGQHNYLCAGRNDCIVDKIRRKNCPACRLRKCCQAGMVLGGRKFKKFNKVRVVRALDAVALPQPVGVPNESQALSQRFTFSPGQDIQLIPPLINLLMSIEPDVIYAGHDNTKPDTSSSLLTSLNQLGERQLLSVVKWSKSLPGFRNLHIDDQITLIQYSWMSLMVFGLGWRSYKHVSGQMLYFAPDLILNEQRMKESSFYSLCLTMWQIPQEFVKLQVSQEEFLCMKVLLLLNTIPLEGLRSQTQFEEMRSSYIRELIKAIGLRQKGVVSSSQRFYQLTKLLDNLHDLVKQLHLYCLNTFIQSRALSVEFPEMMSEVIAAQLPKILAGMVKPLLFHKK
Procedure, shortened: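 Agonist mode, quantitative HTS format in a HEK 293T line expressing a UAS-controlled beta-lactamase reporter; 16 hr compound exposure at 37C in 2% charcoal-stripped FBS, then LiveBLAzer B/G FRET fluorescence.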

[19] = biological target: Progesterone receptor (Homo sapiens) (UniProt P06401); assay: qHTS assay to identify small molecule antagonists of the progesterone receptor (PR) signaling pathway (AID 1346795; active = well fitted inhibition curve with a large enough effect in the signal ratio in the repeat runs, not every such curve was filed as active; the % refers to the signal ratio)
Procedure, shortened: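 HEK293T PR-UAS-bla reporter cells in charcoal-stripped serum (2%) received compound after a 6 hr settling period, followed by R5020 agonist at 1 nM final; 16 hr incubation preceded the FRET substrate step and fluorescence measurement.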
% is set by controls: 0 for no effect and ±100 for the full control effect.

CCCCCCCCCCCCCCCCN(C)C
inactive: activity change, negative = cytotoxicity [1] 1.52% [at 8.39 µM] | viability change, negative = cytotoxic [2] 4.7% [at 8.39 µM] | viability change, negative = cytotoxic [3] 2.16% [at 8.39 µM] | activity change [4] -0.702% [at 8.39 µM] | activity change, negative = inhibition [5] -28.7% [at 8.39 µM] | activity, negative = inhibition [6] 3.25% [at 8.39 µM] | activity change, negative = cytotoxicity [7] 0.395% [at 8.39 µM] | activity change, negative = cytotoxicity [8] 3.62% [at 8.39 µM] | activation [9] -0.033% [at 8.39 µM] | activity change, negative = cytotoxicity [10] 6.11% [at 8.39 µM] | activation [11] 0.651% [at 8.39 µM] | cAMP activity change [12] -1.46% [at 8.39 µM] | activity change, negative = inhibition [13] 1.02% [at 8.39 µM] | activity change, negative = cytotoxicity [14] 0.513% [at 8.39 µM] | activity change, negative = cytotoxicity [15] -0.0264% [at 8.39 µM] | activity change, negative = cytotoxicity [16] -6.19% [at 8.39 µM] | viability change, negative = cytotoxic [17] 3.18% [at 6.97 µM]

Cc1cc(C)c(C)c(C)c1
inactive: outcome [1] | outcome [2] | outcome [3] | outcome [4] | Potency [5] | outcome [6] | outcome [7] | Potency [8] | Potency [11] | outcome [14] | Potency [18] | Potency [19] | outcome [15] | Potency [16] | outcome [17]

CC(C)c1cc(C(C)C)cc(C(C)C)c1
inactive: outcome [1] | outcome [2] | outcome [3] | outcome [4] | Potency [5] | outcome [6] | outcome [7] | Potency [8] | outcome [10] | Potency [11] | outcome [14] | Potency [18] | Potency [19] | outcome [15] | Potency [16] | outcome [17]

CCCCCCCCCCCCCCBr
inactive: outcome [1] | outcome [2] | outcome [3] | outcome [4] | Potency [5] | outcome [6] | outcome [7] | Potency [8] | outcome [10] | Potency [11] | outcome [12] | outcome [13] | outcome [14] | Potency [19] | outcome [15] | outcome [17]

Clc1cc(Cl)c(Cl)c(Cl)c1Cl
inactive: outcome [1] | outcome [2] | outcome [3] | outcome [4] | Potency [5] | outcome [6] | outcome [7] | Potency [8] | outcome [10] | Potency [11] | outcome [12] | outcome [13] | outcome [14] | Potency [18] | Potency [19] | outcome [15] | outcome [17]

C[C@@H]1NC(=O)[C@@H](N)CNC(=O)[C@H](C2CCNC(N)=N2)NC(=O)/C(=C/NC(N)=O)NC(=O)[C@H](CNC(=O)C[C@@H](N)CCCN)NC1=O (stereo not given in full)
inactive: activity change, negative = cytotoxicity [1] -0.0427% [at 0.349 µM] | viability change, negative = cytotoxic [2] -4% [at 0.349 µM] | viability change, negative = cytotoxic [3] 1.74% [at 0.349 µM] | activity change [4] 0.0291% [at 0.349 µM] | activity change, negative = inhibition [5] 22.6% [at 0.349 µM] | activity, negative = inhibition [6] -0.409% [at 0.349 µM] | activity change, negative = cytotoxicity [7] 5.61% [at 0.35 µM] | activity change, negative = cytotoxicity [10] 4.08% [at 0.349 µM] | activation [11] 1.04% [at 0.349 µM] | cAMP activity change [12] -0.133% [at 0.349 µM] | activity change, negative = inhibition [13] 2.75% [at 0.349 µM] | activity change, negative = cytotoxicity [14] -0.264% [at 0.349 µM] | activation [18] -1.98% [at 0.349 µM] | activity change, negative = inhibition [19] 9.13% [at 0.348 µM] | activity change, negative = cytotoxicity [15] 0.0667% [at 0.348 µM] | activity change, negative = cytotoxicity [16] -15.7% [at 0.349 µM] | viability change, negative = cytotoxic [17] 13.5% [at 0.29 µM]

CCOC(=O)c1ccc(N(C)C)cc1
inactive: outcome [1] | outcome [2] | outcome [3] | outcome [4] | Potency [5] | outcome [6] | outcome [7] | Potency [8] | Potency [11] | outcome [14] | Potency [19] | outcome [15] | Potency [16] | outcome [17]

C/C=C(\C)C(=O)OC/C=C(\C)CCC=C(C)C
inactive: outcome [1] | outcome [2] | outcome [3] | outcome [4] | Potency [5] | outcome [6] | outcome [7] | Potency [8] | outcome [10] | Potency [11] | outcome [12] | outcome [13] | outcome [14] | Potency [18] | Potency [19] | outcome [15] | Potency [16] | outcome [17]
